# Results from PubChem BioAssay (NCI).
# This is part of a sample that, as a whole, favours compounds with a hit. Of some 83,000 tested, about 20% had one in any assay.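 96-well plates, one dose, 48 hours. Percent growth reported; active if below 10.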 Calls of active or inactive are those of the source.
# Tested on: OVCAR-5 ovarian
# Experiment: NCI-60 one-dose screen, 48 h (100 = growth as untreated, 0 = no growth, -100 = all killed)
# Conditions: 10 µM unless noted
row,Structure (SMILES),growth
1,CCCCCN1C=C/C(=C\C(=O)N(C)c2ccc(Oc3ccccc3)cc2)c2ccccc21,92.9% (inactive)
2,CNC(=O)c1cncc(Cn2nc(C)c(NC(=O)c3ccc(COc4ccc(C(F)(F)F)cc4C)cc3)c2C)c1,98.1% (inactive)
3,Nc1c(C(=O)Nc2ccnc3ccccc23)sc2nc3c(cc12)CN(Cc1ccccc1)CC3,94.1% (inactive)
4,CC1=C(C(=O)/C=C/c2ccc(N(C)C)cc2)C(c2ccccc2)NC(=S)N1 (configuration not stated),102% (inactive)
5,Nc1nc(Nc2ccccc2SSc2ccccc2Nc2nc(N)nc(-c3cccs3)n2)nc(-c2ccsc2)n1,118% (inactive)
6,COc1cc2c(cc1OC)C(=O)/C(=C/c1cc(C)c(O)c(C)c1)S2,64.7% (inactive)
7,COc1cc2c(=O)n(CCCN(C)C)c3c4cc5c(cc4ccc3c2cc1OC)OCO5,112% (inactive)
8,CCN(CC)CC[n+]1cc2cc(OC)c(OC)cc2c2ccc3cc4c(cc3c21)OCO4,6.85% (active)
9,O=C(Nc1ccc(NC(=O)c2cc(=O)[nH]c3ccccc23)cc1)Nc1cccc(Cl)c1,87.9% (inactive)
10,COc1ccc(/C=C2\Oc3cc(OCCCN4CCCCC4)ccc3C2=O)cc1OC,95.2% (inactive)
11,Cc1nc(N)nc(N[C@@H](C)c2nc3cccc(NCc4ccc(C(=O)NO)cc4)c3c(=O)n2-c2ccccc2)n1,90.5% (inactive)
12,Cc1ccc(/C=N/NC(=O)CSc2nc3ccccc3c(=O)n2Cc2ccc(S(N)(=O)=O)cc2)cc1,95.6% (inactive)
13,COc1cc(/C(C)=C(\c2ccc(Cl)cc2)c2ccc(OCCN3CCCC3)cc2)ccc1F,74.8% (inactive)
14,COc1cc2nc(-c3ccc(Cl)cc3)cc(OCCCN3CCOCC3)c2cc1OC,42.8% (inactive)
15,COc1ccc(NC(N)=NCCCOc2ccc(F)cc2)cc1,92.1% (inactive)
16,COC(=O)CNC(=O)[C@]12CCC(C)(C)C[C@H]1C1=CC[C@@H]3[C@@]4(C)Cc5c([nH]c6ccccc56)C(C)(C)[C@@H]4CC[C@@]3(C)[C@]1(C)CC2,95.4% (inactive)
17,C[C@H]1[C@H](C)CC[C@]2(C(=O)Nc3ccc4ncccc4c3)CC[C@]3(C)C(=CC[C@@H]4[C@@]5(C)CCCNC(C)(C)[C@@H]5CC[C@]43C)[C@H]12,74.9% (inactive)
18,COc1cc(NC(C)CCCNC(=O)CCC(=O)NCCCNCCCCCCCCCCNCCCNC(=O)CCC(=O)NCCCC(C)Nc2cc(OC)cc3cccnc23)c2ncccc2c1 (configuration not stated),79.3% [8 µM] (inactive)
19,CCCCCN1C=C/C(=C\C(=O)n2ccc3ccccc32)c2ccccc21,93.7% (inactive)

row,Structure (SMILES),growth
1,Cc1cc2nc3c4ccc(Br)cc4n(CCN(C)C)c3nc2cc1C,25.1% (inactive)
2,CC1(C)CC(=O)C2=C(C1)N(c1ccc(F)cc1F)C(N)=C(C#N)C2c1cc(Br)ccc1F (configuration not stated),107% (inactive)
3,C[C@H]1[C@H](C)CC[C@]2(C(=O)NCC#CCN3CCN(C)CC3)CC[C@]3(C)C(=CC[C@@H]4[C@@]5(C)Cc6c([nH]c7ccccc67)C(C)(C)[C@@H]5CC[C@]43C)[C@H]12,94.4% (inactive)
4,COc1cc2nc(-c3ccc(C(F)(F)F)cc3)cc(OCCCN3CCOCC3)c2cc1OC,45.8% (inactive)
5,O=C1c2c(c3c4cccc(F)c4[nH]c3c3ccc4ccccc4c23)C(=O)N1O,103% (inactive)
6,O=C1OC(Cc2ccccc2)C1c1ccccc1 (configuration not stated),98.9% (inactive)
7,COc1cccc(/C=N/NC(=O)c2cnn3c2NC(c2ccccc2)C3)c1Oc1ccccc1 (configuration not stated),97.4% (inactive)
8,COc1ccc(NC(=O)c2cc(NCc3cc(O)ccc3O)ccc2O)cc1,116% (inactive)
9,COc1cc2nc(-c3ccc(Cl)cc3)cc(OCCCN3CCCC3)c2cc1OC,52.6% (inactive)
10,COc1ccc(C/C(=C(\C)c2ccc(OCCN3CCCC3)cc2)c2ccc(OCCN3CCCC3)cc2)cc1,77.8% (inactive)
11,COc1cc(NC(C)CCCNC(=O)CCC(=O)NCCCNCCCCCCCCNCCCNC(=O)CCC(=O)NCCCC(C)Nc2cc(OC)cc3cccnc23)c2ncccc2c1 (configuration not stated),66.8% (inactive)
12,COc1ccc(Cc2cnc(NC(=O)c3ccc4c(c3)OCCO4)s2)cc1,26.1% (inactive)
13,CC(=O)N1c2ccccc2NC2=C(C(=O)NC2(C)C)C1c1ccco1 (configuration not stated),95.1% (inactive)
14,O=S(=O)(NCCNc1nccc(-c2c(-c3cccc(F)c3)nc3sccn23)n1)c1ccc(Cl)cc1,93.3% (inactive)
15,CC(Sc1nc2sc3c(c2c(=O)n1-c1ccc(Cl)cc1)CCCC3)C(=O)Nc1nc(-c2ccc(Br)cc2)cs1 (configuration not stated),93.9% (inactive)
16,C[C@@H](Nc1ncnc2ccc(-c3cnc(N)nc3)cc12)c1ccc(F)cc1,44.6% (inactive)
17,CC1(C)CC[C@]23CC[C@]4(C)[C@H](CC[C@@H]5[C@@]6(C)CCCNC(C)(C)[C@@H]6CC[C@]54C)[C@H]2[C@H]1OC3,8.55% (active)
18,COc1ccc(C(=O)c2nc3ccccc3n2CC(=O)c2ccc(Cl)cc2)cc1,47% (inactive)
